High-throughput results: PubChem BioAssay, SRMLSC
Shown are actives, neighbours in structure and some others; about 6.5% of the full set was active somewhere.
MK inhibit: inhibitors of Streptococcus pneumoniae mevalonate kinase; purified MK, PK/LDH-coupled NADH absorbance 340 nm; inhibition, % at 10 µM; 0.48% of 65,000 active; AID 555;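 active = ranked among the strongest by inhibition in the single 10 µM screen, a fixed top-ranked set picked for dose follow-up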
DPM-DC inhibit: blocks S. pneumoniae diphosphomevalonate decarboxylase | purified DPM-DC, PK/LDH coupled NADH fluorescence | calls only at 10 µM | 0.49% of 65,000 active;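 active = the 320 compounds with the highest percent inhibition in the single-dose primary screen, excluding strongly autofluorescent ones, cut at about 32% in these data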;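 also: kinetic rate of NADH fluorescence loss reporting ADP formed by the decarboxylase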
PMK inhibit: inhibitors of Streptococcus pneumoniae phosphomevalonate kinase; purified PMK, PK/LDH-coupled NADH absorbance 340 nm; 0.49% of 65,000 active; inhibition, % at 10 µM; AID 539;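 active = top-ranked compounds by inhibition in the single 10 µM screen, taking a fixed number of the strongest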;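 also: 0% = full reaction with DMSO carrier and 100% = background rate without enzyme reaction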
Abs 340nm: absorbance at 340 nm; compound absorbance at 340 nm, fold over control; fold change at 10 µM; 65,000 tested, under 10 active; AID 708;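 active = at 10 µM dose, initial 340 nm absorbance at least 2 fold that of control wells; inactive = change under 2 fold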;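 also: initial absorbance extrapolated from kinetic A340 decline of NADH oxidation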
NADH coupling: inhibitors of enzymes used to reach an NAD/NADH endpoint | coupled PK/LDH NADH assays, four targets | IC50, µM (top dose mostly 10 µM), without a hit: top-dose inhibition | 0.02% of 65,000 active | AID 774;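 active = single-dose screening hits from any of four coupled enzyme assays that gave an IC50 when retested across doses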;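 also: the DPM-DC format reads NADH fluorescence rather than 340 nm absorbance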
Fluor 339 460: intrinsic fluorescence of library compounds, ex339/em460 – biochemical, MLSMR library, data from DPM-DC assay, artefact control, profiling panel | fluorescence fold increase at 10 µM | compound autofluorescence, ex339/em460 nm, NADH buffer; hits give high values; 1 = no-compound wells, NADH background | AID 709 | 5.5% of 65,000 active;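 active = at 10 µM, mean starting fluorescence two-fold or more over control wells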;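 also: signal is the first read of a kinetic run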
Starred values were filed as active, the others as inactive; i = inactive; . = not tested or not shown; + = active, no number.

SMILES | MK inhibit | DPM-DC inhibit | PMK inhibit | Abs 340nm | NADH coupling | Fluor 339 460
C#CC1CN(Cc2ccccc2)CC(C#C)N1C (stereo not given) | 8 | i | 5 | 1 | 4% | 1.1
CCCCn1c2nc3ccccc3nc2c2c(=O)n(CC(C)C)cnc21 | 12 | . | 24 | 0.99 | 18% | 1.7
COc1ccccc1-c1c(C)oc2cc(OC(=O)c3ccco3)ccc2c1=O | 15 | i | 1 | 1.1 | 14% | 2.1*
Cc1cc(N2CCN(C(=O)c3ccco3)CC2)n2nc(C)c(-c3ccccc3)c2n1 | 11 | i | 11 | 1.1 | 7% | 1.4
O=c1c2[nH]c3cccc(Cl)c3c2ncn1Cc1ccncc1 | 12 | i | 1 | 1 | 4% | 1.5
O=c1oc2c(CN3CCOCC3)c(O)ccc2c2c1CCC2 | 8 | . | 6 | 1.1 | 7% | 3.6*
CCCCn1c2nc3ccccc3nc2c2c(=O)n(C(C)CC)cnc21 (stereo not given) | 1 | . | 18 | 1.1 | 10% | 2.1*
O=C(Nc1ccccc1C(=O)NCc1ccco1)c1ccco1 | 0 | i | 12 | 1 | 4% | 1.1
O=C(CN1CCN(C(=O)N2CCCCC2)CC1)Nc1ccc(F)cc1 | 1 | i | 1 | 1.1 | 1% | 1.1
CCOc1ccc(N2C(=O)CC(n3nc(C)cc3C)C2=O)cc1 (stereo not given) | 5 | i | 8 | 0.99 | 4% | 1.1
CCCOc1ccc(C2c3c(oc4cc(C)c(C)cc4c3=O)C(=O)N2CCCN(C)C)cc1OCC (stereo not given) | 5 | i | 3 | 1.1 | 3% | 1.1
Nc1c(C(=O)NC2CCCC2)c2nc3ccccc3nc2n1/N=C/c1cccnc1 | 0 | + | 0 | 1.2 | 15% | 3.2*
CCCn1c(N)c(C(=O)CN2CCN(S(=O)(=O)c3cccs3)CC2)c(=O)[nH]c1=O | 0 | i | 13 | 1 | 4% | 1.1
Cc1cccn2c(=O)c3cc(C(=O)N4CCN(C(=O)c5ccco5)CC4)n(C)c3nc12 | 0 | . | 7 | 1.1 | 4% | 5*
Cc1cc2oc(C(=O)NC3CCS(=O)(=O)C3)c(C)c2cc1C (stereo not given) | 5 | i | 1 | 1 | 3% | 1.1
Brc1ccc(OCCOCCN2CCOCC2)cc1 | 2 | i | 9 | 1 | 4% | 1.1
CCN(CC)C(=O)c1cc(-c2ccccc2OC)on1 | 4 | i | 13 | 0.99 | 6% | 1.1
CC(C)C1Oc2ccccc2N(CC(=O)NCCCN2C(C)CCCC2C)C1=O (stereo not given) | 47* | i | 8 | 1.1 | 18% | 1.2
CCCn1c(=NC(=O)c2ccncc2)c(C#N)cc2c(=O)n3cccc(C)c3nc21 | 0 | . | 9 | 1.1 | 5% | 3.6*
Cc1cc(C)n2nc3ccccc3c2n1 | 2 | i | 10 | 1.1 | 4% | 2
CCOC(=O)c1[nH]c2ccc(F)cc2c1NC(=O)CN1CCc2cc(OC)c(OC)cc2C1 | 14 | i | 13 | 1 | 11% | 1.9
CC1CCN(C(=O)CSc2nc(N)c3c4c(sc3n2)CN(C)CC4)CC1 | 5 | . | 0 | 1.1 | 3% | 2.1*
N#Cc1nc(-c2ccc(Cl)cc2)oc1NCc1cccc2c1OCO2 | 8 | . | 3 | 1.1 | 6% | 3.8*
CC1=CC(C)(C)Nc2ccc(C)cc21 | 5 | i | 6 | 1 | 7% | 2.6*
Cc1cccn2c(=O)c3cc(C#N)c(=N)n(CCN4CCOCC4)c3nc12 | 11 | . | 0 | 1 | 6% | 1.9
SMILES | MK inhibit | DPM-DC inhibit | PMK inhibit | Abs 340nm | NADH coupling | Fluor 339 460
CCOC(=O)c1cc(-c2ccncc2)nc2c1c(C)nn2C | 4 | . | 19 | 1 | 12% | 5.1*
CCc1cc(=O)oc2cc(C)cc(OCc3nn[nH]n3)c12 | 5 | . | 11 | 1 | 8% | 3.8*
Cc1csc(NC(=O)c2sc3nc(-c4cccs4)ccc3c2N)n1 | 1 | . | 0 | 1.1 | 2% | 2.4*
COC(=O)c1sccc1NC(=O)Cn1cnc2c1c(=O)n(C)c(=O)n2C | 14 | i | 0 | 1 | 6% | 1.1
O=C(c1cccc(C(=O)N2CCN(c3ccccc3F)CC2)n1)N1CCN(c2ccccc2F)CC1 | 7 | i | 14 | 1 | 7% | 1.1
Cc1ccccc1N(CC(=O)NCC1CCCO1)C(=O)C1(C)CC(=O)N=C2C=CC=CN21 (stereo not given) | 17 | . | 12 | 0.99 | 6% | 3.3*
O=C(Cc1cc(=O)[nH]c(=O)[nH]1)N1CCC(Cc2ccccc2)CC1 | 6 | i | 10 | 1 | 6% | 1
O=c1cc(C23CC4CC(CC(C4)C2)C3)[nH][nH]1 | 32 | i | 24 | 1 | 19% | 1.1
COc1c2ccoc2nc2c(OC)c(OCC(O)C(C)(C)O)ccc12 (stereo not given) | 5 | . | 0 | 1 | 1% | 2.5*
Cc1ccc(NC(=O)Cc2nc(CSc3nnc(-c4ccc5c(c4)OCO5)o3)cs2)cc1 | 3 | i | 8 | 1 | 4% | 1.1
O=C1CCCc2c1nc(-c1ccco1)n2O | 3 | . | 6 | 1.2 | 5% | 3.9*
CCOCC(=O)Nc1ccc(-c2cn3cccnc3n2)cc1 | 0 | . | 13 | 1.1 | 7% | 5.2*
CCOC(=O)N1CCN(c2ncnc3c2oc2nc(C)c4c(c23)CC(C)(C)OC4)CC1 | 5 | i | 3 | 1 | 3% | 1.2
CCOC(=O)C1CCCN(C(=O)C2CCCN(S(C)(=O)=O)C2)C1 (stereo not given) | 1 | i | 26* | 0.99 | 9% | 1.1
COc1ccc(N(CC(=O)Nc2cc(OC)ccc2OC)S(C)(=O)=O)cc1 | 51* | i | 0 | 1 | 17% | 1.1
Oc1ccccc1/C=N/c1c(-c2ccco2)nc2ccccn12 | 0 | . | 11 | 1.1 | 6% | 3.6*
COC(=O)c1c(C)nc(C)c2c(=O)oc3ccccc3c12 | 7 | i | 10 | 1 | 6% | 1
COc1cccc(CN2CCN(c3cccc(C(F)(F)F)c3)CC2)c1OC | 4 | i | 0 | 1 | 1% | 1.1
Cc1c(O)ccc2c3c(c(=O)oc12)CCC(C)C3 (stereo not given) | 9 | . | 5 | 1.1 | 7% | 3.7*
CCOC(=O)C1CCN(S(=O)(=O)c2c(C)n(C)c(=O)n(C)c2=O)CC1 | 4 | i | 1 | 1 | 2% | 1.1
CCOc1ccc2nc(NCCNC(=O)C3CC3)c(C)cc2c1 | 7 | . | 7 | 1 | 7% | 3.8*
CC(C)C(NC(=O)C1CCCCC1)C(=O)NC1CCN(Cc2ccccc2)CC1 (stereo not given) | 3 | i | 5 | 0.98 | 3% | 1.1
O=C1CCCc2c1nc(-c1ccccc1)n2O | 93* | . | 0 | 1.1 | 47% | 2.1*
O=C(Cc1cccs1)Nc1nnc(-c2ccncc2)s1 | 5 | . | 4 | 1.1 | 5% | 2.2*
CC(=O)c1sc2nc(-c3cccs3)cc(C(F)(F)F)c2c1N | 11 | i | 12 | 1.1 | 9% | 1.7
O=C(OCC(F)(F)C(F)F)c1ccccc1C(=O)Oc1ccc(F)cc1F | 5 | i | 14 | 1 | 6% | 1.1
COc1ccc(Cn2c(N)c(C#N)c3nc4ccccc4nc32)cc1OC | 0 | . | 9 | 1 | 2% | 1.9
O=C(c1cncc(Br)c1)N1CCN(c2ccc(N3CCOCC3)nn2)CC1 | 10 | . | 11 | 1 | 11% | 2.1*
COC(=O)c1cc(NCc2ccccc2F)ccc1N1CCOCC1 | 12 | i | 17 | 0.99 | 13% | 1.8
